In the library only some 28% were active in any assay of this set; here they are far more common.
CYP2C19 act: cytochrome P450 2C19 (human) activation. activation factor at 5 µM. recombinant CYP2C19, luciferin-H EGE luminescence; hits give high values; 0 = fully inhibited enzyme, 1 = untreated enzyme. 96,000 tested, under 10 active;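 active means activation factor of at least 2 at 5 µM in the primary screen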;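 further: 0 = wells with 2.5 mM tranylcypromine and 1 = vehicle-only wells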
CYP2C19 inhib: blocks human cytochrome P450 2C19. P33261. CYP2C19 Supersomes, luciferin-H EGE luminescence, 30 min. 21% of 96,000 active. inhibition, % at 5 µM;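 active means CYP2C19 inhibition above a set limit at 5 µM in the primary screen, cut at about 50% in these data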;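 further: plate controls were negative control wells for no effect and 2.5 mM tranylcypromine positive control for full effect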
Mac1 fbg inh: inhibitors of human CD11b/CD18 binding to fibrinogen; 0.54% of 93,000 active; K562 CD11b/CD18 adhesion to fibrinogen, ATPlite luminescence; Mn2+ added to activate the integrin; inhibition, % at 10 µM;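 active means primary inhibition of 50% or more at 10 µM, then 40% or more on retest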
Mac1 fbg enh: increases human CD11b/CD18 adhesion to fibrinogen; P05107+P11215; K562 CD11b/CD18 adhesion to fibrinogen, ATPlite luminescence; activation, % at 10 µM; 0.07% of 93,000 active; AID 1499;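 active means 10 µM primary screen giving 50% or more activity, confirmed by 40% or more on retest at that dose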
CYP2C9 act: activators of human CYP2C9 | P11712 | recombinant CYP2C9, luciferin-H conversion, luminescence; hits give high values; factor 1 = untreated enzyme, 0 = blocked | activation factor at 5 µM | 1.4% of 96,000 active | AID 1024;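 active means activation factor of 2 or more for CYP2C9 at a 5 µM dose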;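 further: 0 = sulfaphenazole-blocked wells and 1 = vehicle-only wells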
CYP2C9 inh: human CYP2C9 inhibition | P11712 | CYP2C9 Supersomes, luciferin-H conversion, luminescence | inhibition, % at 5 µM | 20% of 96,000 active;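 active means blocking of liver enzyme CYP2C9 beyond about 50% at 5 µM, limit read from the data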
* = called active by the depositor; nt = not tested or not shown.

SMILES	CYP2C19 act	CYP2C19 inhib	Mac1 fbg inh	Mac1 fbg enh	CYP2C9 act	CYP2C9 inh
CCCCN(C(=O)CNC(=O)c1ccco1)C(C(=O)NC1CCCCC1)c1ccc(OC)cc1OC (stereo not drawn)	0.8	15.7	-17.4	0.8	0.9	8.2
Cc1cc(C(=O)Nc2c(F)cc(F)cc2Br)c(C)o1	1	1.4	-3.4	4.0	1	-1.7
CSC1=C(C#N)C(c2ccccc2C)C(C#N)=C(N)N1 (stereo not drawn)	0.1	86.4*	25.3	-4.2	0	99.2*
COc1cc(NC(=O)CN2c3cccc4cccc(c34)S2(=O)=O)cc(OC)c1OC	1.1	-8.5	5.4	-0.1	0.9	9.3
c1ccc(-c2nc(NCc3cccnc3)c3oc4ccccc4c3n2)cc1	0.6	35.3	4.6	-2.6	0.4	57.7*
Cc1cc(C)c(S(=O)(=O)N2CCC(C(=O)NCc3ccco3)CC2)c(C)c1	0.8	21.2	4.4	-1.7	2.8*	-178.6
O=C(CSc1nc2cc(Cl)ccc2o1)NCCc1ccccc1	0.5	50.9*	-3.2	-0.5	0.3	65.1*
O=C(CSc1nnc(Cc2ccccc2)o1)NCCc1ccccc1	0.7	27.6	80.3	-8.9	0.8	21.3
COc1cc(C(=O)OCC(=O)Nc2cc(C)on2)ccc1OCc1ccccc1Cl	0.9	13.1	-0.8	2.6	0.9	6.3
O=C(O)CCCCCNCc1ccncc1	1.1	-13.0	3.2	-2.1	1	-4.0
Cc1ccc(NC(=O)C(=O)NCc2ccc(/C=N/NC(=O)c3c(C)nc4ccccn34)o2)cc1	nt	nt	10.7	27.5	nt	nt
COc1ccc(CNC(=O)c2noc3c2CCCCC3)cc1	0.6	41.7	-3.3	2.4	0.7	32.3
O=C(Cc1cccc2ccccc12)N1CCCc2ccccc21	0.6	43.1	nt	nt	2.3*	-132.4
COc1ccc(CN2CCSCC2)cc1O	0.5	47.7	-4.4	-1.5	1	-3.9
CC1CCN(c2ncnc3c2cnn3Cc2ccc(Cl)cc2)CC1	0.6	38.3	-4.6	-3.8	0.2	75.8*
CC1=NOC2(C1)N(C)c1ccccc1C2(C)C (stereo not drawn)	0.4	58.4*	8.4	-1.0	0.8	19.2
Cc1ccc(NC(=O)COC(=O)C2CC2C)c(S(=O)(=O)N2CCCCC2)c1 (stereo not drawn)	0.3	74.2*	3.5	1.1	0.5	51.1*
CCCCc1c(O)nc2ccccn2c1=O	nt	nt	-2.7	0.4	nt	nt
OCCCc1nc2n(n1)C(c1ccccc1Cl)C=C(c1cccs1)N2 (stereo not drawn)	0.6	39.4	-1.1	2.1	0.5	50.9*
COC(=O)CP(=O)(c1ccccc1)c1ccccc1	1.2	-24.7	-1.4	-3.7	1.2	-20.9
O=C(O)c1ccc(CSc2nnc(-c3ccco3)o2)cc1	1.1	-5.8	-5.9	0.5	0.6	38.0
COC(=O)CSc1nnc([C@H](CC(C)C)NC(=O)OC(C)(C)C)o1	0.3	65.7*	-14.2	-5.3	0.9	5.5
CC1CN(C(=O)COC(=O)[C@@H]2CC(O)CN2S(=O)(=O)c2ccc3c(c2)OCCO3)CC(C)O1 (stereo partly drawn)	nt	nt	-7.0	2.3	nt	nt
COc1ccc(NC(=O)C2CCCN2C(=O)NC2CCCCC2)cc1OC (stereo not drawn)	0.9	8.2	-11.1	-3.0	1.1	-8.7
O=C(Cc1cccs1)Nc1ccc(S(=O)(=O)N2CCCCC2)cc1	1.1	-10.9	8.4	1.4	0.8	18.1
SMILES	CYP2C19 act	CYP2C19 inhib	Mac1 fbg inh	Mac1 fbg enh	CYP2C9 act	CYP2C9 inh
CC(C)OCCCNC(=O)CCSc1ccc(Cl)cc1	0.4	62.7*	-7.1	0.7	0.2	78.2*
O=C(NC(C(=O)c1ccccc1)n1ccc(=O)[nH]c1=O)c1ccccc1 (stereo not drawn)	1.1	-7.1	-12.1	-0.4	1.1	-5.9
CC(C)C(NC(=O)OCc1ccccc1)C(=O)NCC(=O)OC(C)(C)C (stereo not drawn)	0.2	82.6*	-16.4	-2.1	0.9	13.5
COC(=O)C1=C(C)N(C)C(C)=C(C(=O)OC)C1c1ccccc1C	0	98.5*	-6.3	-2.1	0	96.3*
Cc1ccc(CNC(=O)C2CCN(S(=O)(=O)N3CCOCC3)CC2)cc1	1.1	-7.8	-2.7	-0.4	1.1	-5.0
Cc1ccc(Nc2ccc(-n3ccnc3)nn2)cc1C	0	100.1*	nt	nt	0	98.8*
